Some test systems named below: NCI-H23 lung; NCI-H226 lung; NCI-H322M lung; HOP-62 NSCLC; NCI-H460 lung; NCI-H522 lung; A549/ATCC NSCLC; 786-0 renal; COLO 205 colon; DU-145 prostate; K-562 leukemia; MALME-3M melanoma; MDA-MB-231 breast; RXF 393 renal; SF-268 CNS; SF-295 CNS; SF-539 CNS; UACC-257 melanoma; M14 melanoma; HCT-15 colon.
Holding throughout (experiment): NCI-60 one-dose screen, 48 h (100 = growth as untreated, 0 = no growth, -100 = all killed)
Holding throughout (settings): 10 µM

The panel holds about 83,000 compounds, 20% with a hit somewhere; the sample as a whole holds those more often.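 Activity criterion: percent growth below 10, measured after cells in 96-well plates were exposed to a single compound concentration for 48 hours.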 Values without a mark were called inactive. Active and inactive are the calls of the source.

With `CN(C)CCCn1c(=O)c2ccccc2c2cnc3[nH]ccc3c21`, the growth with NCI-H23 lung is 13.8%; in the assay on NCI-H226 lung it was -0.537% (active); with NCI-H322M lung it was 9.79% (active); in the assay with HOP-62 NSCLC, -1.44% (active); in the assay on NCI-H460 lung it was -6.21% (active); in the assay with NCI-H522 lung, -38.9% (active). For the same molecule, the growth was 1.69% (active) with A549/ATCC NSCLC; 15.2% with 786-0 renal; -31.3% (active) with COLO 205 colon; -0.745% (active) in the assay on DU-145 prostate; -10.9% (active) in the assay with K-562 leukemia; -25.1% (active) in the assay with MALME-3M melanoma. For the same molecule, the growth with MDA-MB-231 breast was -11.2% (active); with RXF 393 renal, 5.57% (active); in the assay on SF-268 CNS, 21.1%; in the assay with SF-295 CNS, 12.4%; in the assay with SF-539 CNS, 30.3%; in the assay on UACC-257 melanoma it was -20.6% (active). In addition, the growth in the assay on M14 melanoma was -6.79% (active); with HCT-15 colon, 10.5%.
As to `CN(C)c1ccc(Cc2ccc(N(C)C)cc2Cl)c(Cl)c1`, the growth in the assay with NCI-H23 lung is 97%; with NCI-H226 lung it was 89.4%; in the assay on NCI-H322M lung it was 99.3%; with HOP-62 NSCLC, 105%; in the assay with NCI-H460 lung, 98.4%; with NCI-H522 lung, 80.1%. Further, the growth is 96.5% with A549/ATCC NSCLC; 112% in the assay on 786-0 renal; 108% in the assay with COLO 205 colon; 103% with DU-145 prostate; 90.2% in the assay on K-562 leukemia; 91.9% in the assay with MALME-3M melanoma. The growth is 109% in the assay on MDA-MB-231 breast; 93.2% in the assay with RXF 393 renal; 103% with SF-268 CNS; 116% with SF-295 CNS; 108% in the assay on SF-539 CNS; 110% in the assay with UACC-257 melanoma. Besides, the growth with M14 melanoma was 107%; in the assay with HCT-15 colon it was 101%.
In the case of `CC1(C)Cc2c(sc3ncn4nc(-c5ccc(O)cc5)nc4c23)CO1`, the growth is 90.9% in the assay on NCI-H23 lung; 57.9% in the assay on NCI-H226 lung; 90.4% with NCI-H322M lung; 79.2% in the assay with HOP-62 NSCLC; 63.2% in the assay on NCI-H460 lung; 53.5% with NCI-H522 lung. The growth was 63% in the assay on A549/ATCC NSCLC; 74.9% in the assay with 786-0 renal; 114% in the assay on COLO 205 colon; 76.1% in the assay with DU-145 prostate; 76.8% with K-562 leukemia; 68.2% in the assay with MALME-3M melanoma. Moreover, the growth was 70.5% with MDA-MB-231 breast; 66.3% with RXF 393 renal; 64.1% with SF-268 CNS; 76.2% in the assay on SF-295 CNS; 75.1% in the assay with SF-539 CNS; 89.7% in the assay with UACC-257 melanoma. For the same molecule, the growth in the assay with M14 melanoma is 86.6%; in the assay with HCT-15 colon, 75.1%.
Turning to `Nc1nc(N=Nc2ccc(O)cc2)cc(=O)[nH]1`, the growth in the assay on NCI-H23 lung was 101%; in the assay with NCI-H226 lung it was 114%; with NCI-H322M lung, 104%; in the assay on HOP-62 NSCLC, 102%; in the assay with NCI-H460 lung, 107%; in the assay with NCI-H522 lung, 112%. Also, the growth with A549/ATCC NSCLC was 111%; in the assay with 786-0 renal, 105%; with COLO 205 colon, 106%; with DU-145 prostate, 116%; with K-562 leukemia, 106%; with MALME-3M melanoma, 96.4%. In addition, the growth was 98.7% in the assay with MDA-MB-231 breast; 74.4% in the assay on RXF 393 renal; 111% in the assay on SF-268 CNS; 94.9% with SF-295 CNS; 96.6% in the assay with SF-539 CNS; 112% with UACC-257 melanoma. The growth with M14 melanoma and in the assay on HCT-15 colon was 101% in each case.
Turning to `C[C@]12CC[C@@H]3c4ccc(O)cc4C[C@@H](O)[C@H]3[C@@H]1CC[C@@H]2O`, the growth was 110% in the assay on NCI-H23 lung; 101% in the assay with NCI-H226 lung; 102% in the assay on NCI-H322M lung; 108% in the assay with HOP-62 NSCLC; 108% in the assay on NCI-H460 lung; 106% with NCI-H522 lung. Moreover, the growth in the assay on A549/ATCC NSCLC was 94.6%; with 786-0 renal, 105%; in the assay with COLO 205 colon it was 119%; in the assay on DU-145 prostate, 110%; with K-562 leukemia, 105%; with MALME-3M melanoma, 102%. Moreover, the growth is 107% in the assay with MDA-MB-231 breast; 110% in the assay with RXF 393 renal; 109% in the assay with SF-268 CNS; 112% with SF-295 CNS; 96.5% in the assay on SF-539 CNS; 88.6% in the assay with UACC-257 melanoma. For the same molecule, the values for the growth in the assay with M14 melanoma and in the assay on HCT-15 colon were 105% and 102%, respectively.
Consider `Nc1nc(-c2ccccc2Cl)cc(-c2ccc(Cl)cc2Cl)n1`, for which the growth was 75.4% with NCI-H23 lung; 87.7% with NCI-H226 lung; 89.5% in the assay on NCI-H322M lung; 76.2% with HOP-62 NSCLC; 49.8% in the assay with NCI-H460 lung; 68.5% with NCI-H522 lung. The growth in the assay on A549/ATCC NSCLC is 52.7%; in the assay with 786-0 renal it was 90.2%; in the assay on COLO 205 colon it was 64.9%; in the assay with DU-145 prostate, 91.4%; in the assay with K-562 leukemia, 27.3%; with MALME-3M melanoma it was 86.6%. The growth with MDA-MB-231 breast is 65%; in the assay with RXF 393 renal, 75.8%; in the assay on SF-268 CNS, 65.9%; with SF-295 CNS, 38.7%; in the assay with SF-539 CNS, 72.2%; with UACC-257 melanoma, 93%. The growth was 53.5% in the assay on M14 melanoma and 90.2% with HCT-15 colon.
In the case of `COc1ccc(Cl)cc1C(=O)Nc1nc2ccc(Cl)cc2s1`, the growth in the assay on NCI-H23 lung is 90.5%; in the assay with NCI-H226 lung it was 89.2%; in the assay on NCI-H322M lung, 85.6%; in the assay with HOP-62 NSCLC it was 89.4%; in the assay with NCI-H460 lung it was 93.7%; in the assay on NCI-H522 lung it was 99.4%. Also, the growth in the assay with A549/ATCC NSCLC was 76.7%; in the assay with 786-0 renal, 75.8%; in the assay on COLO 205 colon, 82.8%; in the assay on DU-145 prostate, 94.9%; in the assay on K-562 leukemia it was 86.8%; in the assay with MALME-3M melanoma it was 83.3%. Moreover, the growth is 70.9% with MDA-MB-231 breast; 95% with RXF 393 renal; 83.2% with SF-268 CNS; 170% in the assay on SF-295 CNS; 86.4% in the assay on SF-539 CNS; 102% in the assay with UACC-257 melanoma. The growth with M14 melanoma was 95.1%; with HCT-15 colon it was 86.5%.
In the case of `COc1ccc2c(c1)nc(N)c1c3cccnc3cn21`, the growth was 33.9% in the assay with NCI-H23 lung; 69.4% with NCI-H226 lung; 72.5% in the assay with NCI-H322M lung; 42% with HOP-62 NSCLC; 1.19% (active) in the assay on NCI-H460 lung; -2.48% (active) with NCI-H522 lung. Further, the growth with A549/ATCC NSCLC is 11.8%; in the assay on 786-0 renal it was 22.7%; in the assay on COLO 205 colon it was -31.5% (active); with DU-145 prostate, 5.32% (active); in the assay on K-562 leukemia, 18.4%; in the assay with MALME-3M melanoma, 66.3%. Besides, the growth is 22.4% in the assay with MDA-MB-231 breast; 34.8% with RXF 393 renal; 34.4% in the assay with SF-268 CNS; -16.6% (active) in the assay with SF-295 CNS; 10.2% in the assay with SF-539 CNS; 67.1% in the assay on UACC-257 melanoma. Besides, the growth in the assay on M14 melanoma is 9.28% (active); with HCT-15 colon, 19.5%.

Values taken from PubChem BioAssay (NCI).
